# Compound activity: PubChem BioAssay, National Center for Advancing Translational Sciences (NCATS)
# PTAP TSG101 blk: blocks PTAP/TSG101 interaction to inhibit HIV-1 budding; 340,000 tested, under 10 active; Potency, µM (top dose mostly 115 µM), for the others: at the top dose activity change, negative = inhibition, hits mostly inhibitors; Fluorescence polarization, FITC-PTAP peptide / Tsg101 binding; Q99816; active = well fitted inhibition curve with a large enough effect in the main read-out, with a control signal flat, not every such curve was filed as active; inconclusive = small, poorly fitted or top-dose-only effect, or effect the other way, or a change in a side signal; inactive = no such curve, though single readings can be large or run the other way; note: % of control where 0% means no effect
# Target sequence (Q99816 whole entry, looked up): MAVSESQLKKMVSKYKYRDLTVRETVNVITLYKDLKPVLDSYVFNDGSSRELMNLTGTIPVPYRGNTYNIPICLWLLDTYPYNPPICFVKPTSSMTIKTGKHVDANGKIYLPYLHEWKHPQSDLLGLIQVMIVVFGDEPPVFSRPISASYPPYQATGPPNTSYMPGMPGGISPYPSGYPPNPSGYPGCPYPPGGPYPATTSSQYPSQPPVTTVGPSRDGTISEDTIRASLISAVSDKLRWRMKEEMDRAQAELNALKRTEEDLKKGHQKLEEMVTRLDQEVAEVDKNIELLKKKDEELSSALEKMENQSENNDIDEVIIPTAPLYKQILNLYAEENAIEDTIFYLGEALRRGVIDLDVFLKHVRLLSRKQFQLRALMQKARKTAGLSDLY
#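 Compounds were pin-transferred onto Tsg101 binding domain (10 uM final) in HEPES pH 7.5 buffer, then FITC-PTAP peptide was added at 50 nM final. After 20 min at RT, polarization reported peptide displacement across a qHTS concentration series.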
# HTT aggregate: reduces HttQ103-GFP aggregates in PC12 cells; PC12 HttQ103-GFP aggregates, Acumen cytometry, 40 h; Potency, µM (highest dose often 46.1 µM), for the others: at the highest dose activity change, negative = inhibition, most hits filed as inhibitors; 1.1% of 220,000 active; AID 1688; note: % is set by controls: 0 for no effect and ±100 for the full control effect; nearly all actives have a fitted effect of over 60% in size
#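 Aggregate formation scored by laser-scanning cytometer (488 excitation, 500–530 emission) in lysed PC12 cells expressing Q103-GFP after 100 nM tebufenozide induction; library tested in dose series, with ATPLite reagent added in the multiplex.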
# Epigenetic derep: derepresses silenced GFP reporter in murine cells; murine LDR cells, GFP reporter derepression, 30 h; Potency, µM (top dose mostly 53.9 µM), inactives show at the highest dose GFP activation, usual class: activators; 0.2% of 280,000 active; note: % of control where 0% means no effect; nearly all actives have a fitted effect of over 60% in size
#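 Murine LDR cells carrying a silenced, genomically integrated CMV-driven GFP reporter were exposed to compound for 30 hours at 37 C. After PBS washes, GFP-positive cells (20–120 um objects) were counted by laser-scanning microplate cytometry.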
# HTT cytoprotect: Huntington cell model cytoprotection by ATP luminescence | PC12 HTT-Q103 induced, cytoprotection, ATP luminescence, 40 h | Potency, µM (highest dose often 56.4 µM), for the others: cytoprotection (ATP increase), hits mostly activators | 0.14% of 230,000 active; note: % of control where 0% means no effect; nearly all actives have a fitted effect of over 45% in size
#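 Huntington model: PC12 line, ecdysone-inducible HTTQ103 exon1–GFP, tebufenozide 100 nM. Test articles in a dose series. Endpoint luminescence from cellular ATP.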
# PINK1 expr mod: PINK1 expression modulation | PINK1 immunofluorescence, high-content cytometry, 24 h | Potency, µM (highest dose often 76.6 µM), inactives show top-dose activation (PINK1 increase), most hits filed as activators | 0.2% of 410,000 active | AID 624263; active = well fitted activation curve with a large enough effect; inconclusive = small, poorly fitted or top-dose-only effect; cell line not stated here; note: % of control where 0% means no effect; nearly all actives have a fitted effect of over 65% in size
#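 Fluorescence from anti-PINK1 antibody, together with nuclear and cell stains, was scanned on a laser-scanning cytometer. Before staining, stable-line cells were incubated 24 hours with compounds at 5 concentrations; primary antibody 12 h at 10 degrees C.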
# Anesthetic bind: candidate novel general anesthetic via apoferritin binding | apoferritin/1-aminoanthracene competitive binding, fluorescence | P02791 | Potency, µM (doses to about 77.5 µM), without a hit: top-dose activity change, negative = displacement, most hits filed as inhibitors | 0.074% of 350,000 active; note: % is set by controls: 0 for no effect and ±100 for the full control effect; nearly all actives have a fitted effect of over 20% in size
# Target sequence (P02791 2-175 limits assumed): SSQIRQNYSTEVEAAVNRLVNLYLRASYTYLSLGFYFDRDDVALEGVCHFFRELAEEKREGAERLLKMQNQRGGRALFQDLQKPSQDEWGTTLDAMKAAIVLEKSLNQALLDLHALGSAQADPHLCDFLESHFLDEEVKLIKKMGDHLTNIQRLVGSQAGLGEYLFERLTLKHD
#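 10 uM apoferritin + 50% sat. 1-AMA, PBS; cpd 10 min RT; Ex380/Em535 endpoint; normalized to free probe vs complex; 4-param Hill fit; propofol titration as pos. ctrl.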
# * hit, by the source's call; i = inactive; ? = inconclusive; / = no result shown; [ ] = dose if it differs, or a comment. Shown is part of a subset that was picked to be rich in hits. Unless noted, calls come from the whole dose curve; as a rule, active = well fitted curve in the direction sought with a large enough effect; inconclusive = small, poorly fitted or top-dose-only effect, or another doubt; inactive = no such curve, though single readings can be large; an effect the other way counts as inactive or inconclusive. Potency is the fitted concentration of half-maximal effect.
SMILES,PTAP TSG101 blk,HTT aggregate,Epigenetic derep,HTT cytoprotect,PINK1 expr mod,Anesthetic bind
Cc1oc(-c2ccccc2NC(=O)c2cccnc2)nc1CNC(=O)c1ccc(N(C)C)cc1,/,/,/,/,-0.4%,/
Nc1cc(-c2ccc(Br)cc2)nn1S(=O)(=O)c1cccc2nsnc12,-6.4%,25.1µM*,-0.2%,-75.7%,1.4%,-22.1%
Cc1ccc(-c2ccc(=O)n(CC(=O)NCc3ccco3)n2)cc1,-4.5%,-2.2%,-1.3%,22.4%,0.7%[38.3 µM],8.91µM*
CN(C)Cc1c(O)ccc2cc(-c3nc4ccccc4n3C)c(=O)oc12,-14.7%,/,/,/,-0.2%,i
COc1cc(C2=NOC(C(=O)NCc3ccco3)C2)cc(OC)c1OC (centres undefined),-7.9%,-12.3%,-2.7%,-70.4%,11.2µM*,-7.7%
C[C@H](C[C@H](O)[C@H]1OC1(C)C)C1=C2C[C@H](O)C3[C@@]4(C)CCC(=O)C(C)(C)C4CC[C@]3(C)[C@@]2(C)CC1 (some centres undefined),-0.1%,/,/,/,3.1%,/
O=[N+]([O-])c1ccc(Sc2n[nH]c(-c3ccc(Cl)cc3Cl)n2)nc1,-2.7%,?,0.0%,0.794µM*,0.9%,-9.6%
CCCCCCCC(=O)N/N=C/c1ccc([N+](=O)[O-])o1,0.2%,-12.9%,1.0%,-3.4%[10 µM],6.2%,?
CC(=O)N1CCN(c2ccc(Nc3ncnc4c3oc3ccccc34)cc2)CC1,1.3%,17.8µM*,2.4%,-67.7%,3.2%,-13.6%
Cc1oc(-c2ccccc2NC(=O)C2CCC2)nc1CNC(=O)c1c(F)ccc(F)c1F,/,/,/,/,-0.3%,/
Cc1cccc(-n2ncc3c(NCc4cccs4)ncnc32)c1,-3.8%,11.2µM*,6.9%,-28.6%,10.3%[38.3 µM],?
Cc1nc(NCCc2ccccc2)c2oc3ccccc3c2n1,-4.2%,7.94µM*,0.0%,-44.3%,3.6%,-18.1%
C[C@@H]1CN(Cc2ccc3c(c2)CN(Cc2cccc4cccnc24)CCO3)C[C@H](C)O1,/,/,/,/,1.0%,/
Cc1cccc(NC(=O)Cc2coc3ccc4ccccc4c23)n1,-7.1%,-2.1%,-5.7%,-5.0%,11.2µM*,-11.5%
N#CC(C#N)=C1C=C2C=C(N3CCCCCC3)CCC2CC1 (centres undefined),?,0.708µM*,?,-0.6%[10 µM],11.2µM*,-18.1%
COC(=O)[C@@H]1CCCN1C(=O)c1c(OC)cc(=O)n2c1CCN(Cc1ccc3c(c1)CCO3)CC2,/,/,/,/,0.1%,/
COc1cc2c(NC3CCN(C(C)C)CC3)nc(N3CCCN(C)CC3)nc2cc1OCCCN(C)C,/,/,/,/,-1.1%,/
OC(CN1C=CCc2ccccc21)c1ccc(Cl)cc1Cl (centres undefined),/,/,/,/,-0.8%,/
COc1ccc(-c2cc(C(F)(F)F)n3nc(C(=O)O)c(Cl)c3n2)cc1OC,/,/,-0.8%,/,0.0%,-1.1%
Cc1cccc(NC(=O)CSc2nnc(-c3ccccc3C)o2)c1,-4.9%,0.0028µM*,2.3%,/,-0.5%[38.3 µM],6.2%
Cc1ccc(C(=O)NNC(=O)CCCN2C(=O)/C(=C/c3ccccc3Cl)SC2=S)cc1,0.1%,35.5µM*,1.1%,/,5.0%,-9.1%
CCOC(=O)/C=c1\s/c(=C\c2ccc(C)cc2)c(=O)n1CC(=O)NCc1ccco1,1.0%,12.1%,?,/,10.9%,-2.5%
COc1cc(-c2cccc(OC)c2OC)cc2c1OCCN(Cc1cn[nH]c1-c1ccc(Cl)cc1)C2,/,/,/,/,2.4%,/
CCOC(=O)N1CCC(NC(=O)C2CCCN(Cc3nc(-c4cccc(Cl)c4)oc3C)C2)CC1 (centres undefined),-6.3%,7.94µM*,0.0%,-20.2%,-1.2%,-4.0%
CCCNC(=O)Cn1c(SCc2ccccc2C)nc2ccncc21,/,/,/,/,1.9%,/
SMILES,PTAP TSG101 blk,HTT aggregate,Epigenetic derep,HTT cytoprotect,PINK1 expr mod,Anesthetic bind
Cc1ccc2nc(-c3cccc(SC4CCCCC4)c3)c(NCc3ccccc3)n2c1,-11.6%,/,/,/,25.1µM*,/
CCN1/C(=C/C=C/c2sc3ccccc3[n+]2CC)Sc2ccccc21,-0.5%,2µM*,/,-97.1%,?,/
CC(=O)NC1=C(N(C)C2CCS(=O)(=O)C2)C(=O)c2ccccc2C1=O (centres undefined),-0.7%,12.6µM*,-1.9%,/,4.7%,-9.7%
Nc1cc(-c2ccc(Cl)cc2)nn1S(=O)(=O)c1cccc2nsnc12,-2.9%,?,0.8%,-28.9%,0.5%,-20.2%
CCN(CC)CCCOc1cc2nc(N3CCCN(C)CC3)nc(NC3CCN(C)CC3)c2cc1OC,/,/,/,/,-0.4%,/
CSc1nc(N)nc(SCC(=O)Nc2ccc(Cl)cc2)c1C#N,-5.6%,8.1%,2.1%,-13.7%,5.8%[38.3 µM],?
O=C(Nc1ncc([N+](=O)[O-])s1)C1CC(=O)N(c2ccc(F)cc2)C1 (centres undefined),-1.4%,/,/,/,2.1%,7.0%
COc1ccc(OC)c(-c2ccc(O)c(CN3CCc4c([nH]c5ccccc45)C3)c2)c1,/,/,/,/,-0.5%,/
Cn1c(/C=C/c2ccccc2)nc2ccccc2c1=O,1.1%,/,/,/,1.7%,-12.4%
CCCCC(CC)CNC(=O)c1ccc2c(=O)n(CCOC)c(=O)[nH]c2c1 (centres undefined),/,/,-1.5%,/,1.6%,-3.6%
O=C(Cn1sc2ccccc2c1=O)Nc1ccccc1,/,/,/,/,3.3%,/
Cn1c(/C=C/c2ccc([N+](=O)[O-])o2)nc2ccccc2c1=O,-1.9%,10µM*,?,-110.5%,7.4%,-11.3%
C[C@@]12CCC(=O)C=C1CC[C@H]1[C@@H]2[C@@H](O)C[C@]2(C)[C@@H]1CC[C@@]2(O)C(=O)CO,/,/,/,-4.6%[10 µM],/,/
COC(=O)c1ccc(-c2cccc3c2OC(CNC(=O)c2ccc4c(c2)OCCO4)C3)nc1 (centres undefined),/,/,/,/,-0.3%,/
CN(C)c1ccc(/C=C(\C#N)C(=O)Nc2nc3c(s2)CCN(Cc2ccccc2)C3)cc1,?,-17.9%[9.22 µM],7.94µM*,-0.4%,?,-17.6%
O=S(=O)(NCc1nc(N2CCCC2)c2cc(Cl)ccc2n1)c1ccccc1OC(F)(F)F,/,/,/,/,0.0%,/
CCCCCCCn1c2c(c(=N)c3ccccc31)CCC2,-1.1%,?,0.0%,-54.8%[10 µM],20µM*,-21.9%
CN(C)CCCNC(=O)/C(=C\c1ccc(-c2cccc([N+](=O)[O-])c2)o1)NC(=O)c1ccccc1,-1.3%,/,5.4%,/,0.8%,-12.9%
O=C(Nc1ccccc1F)C(=Cc1sc(N2CCOCC2)nc1-c1ccccc1)C(=O)Nc1ccccc1F,?,22.2%,14.1µM*,2.3%[10 µM],2.9%,-10.9%
